Assay results published in ChEMBL document CHEMBL3988442, “University of Dundee, Small-Polar-MMV Screening Library” (2021).
Among all 48,000 compounds or so, about 13,000 (27%) showed an effect of 50% or more. Some of the results follow.

Test system: Wolbachia pipientis
Experiment: Anti-Wolbachia Cell-Based Screen
Format: functional
Set-up: scale not given: in the data most compounds retested in dose-response had high values
Details: 5 µM

SMILES | Percent Effect [%]
Cc1ccc2c(c1)SCC(=O)N2CC(=O)N1CCCC1c1nccs1 (stereo unspecified) | 15.48
COCCN1CCCC(Cc2cnc(-c3c(C)nn(C)c3C)cn2)C1 (stereo unspecified) | 161.1
CCCC(C#N)NC(=O)CCCOc1cccc(C(C)=O)c1 (stereo unspecified) | 17.87
CCNc1ccnc(N2Cc3cnc(CC(C)C)nc3C2)n1 | 8.628
CC(C)c1nnc(CN(C)C(c2ccccc2)c2ccc(F)cc2)o1 (stereo unspecified) | 6.032
COc1ccc(CCNC(=O)CN2CCOCS2(=O)=O)cc1 | -7.481
CCN1CC(CN(C)Cc2nc(-c3ccoc3)oc2C)CC1=O (stereo unspecified) | 101.6
COc1nn(C)c2c1CCCN(S(=O)(=O)c1ccccc1F)C2 | 9.619
Cc1cc(C)n(-c2cncc(N3CCN(C(=O)C(C)(C)C)CC3)n2)n1 | 6.121
CC(C)Nc1nc(-c2ccccc2)nc2c1CCN(C(=O)CC#N)CC2 | 98.77
Cc1nn(C)c(Cl)c1C1CCCN1C(=O)c1ccc(O)nc1 (stereo unspecified) | 94.29
CCn1cncc1C1CC(=O)Nc2c1c(C)nn2C (stereo unspecified) | -2.495
CCOCCC(=O)NCCNc1nccc(C(F)(F)F)n1 | -1.225
COCc1cn(C2CCN(Cc3ccc(Cl)s3)CC2)nn1 | 0.9369
Cn1cccc1C1CCCN1Cc1noc(C(C)(C)C)n1 (stereo unspecified) | 89.29
COCC(O)CN1CCC(=O)N(CC2CC2)Cc2ccccc21 (stereo unspecified) | 108.3
CC(C)c1cc(N2CCC(N)CC2)n2nccc2n1 | -3.508
COc1ccccc1CC1CCCN(CCC(N)=O)C1 (stereo unspecified) | -12.09
CC(NC(=O)N1CCN(c2ncccn2)CC1)c1ccc(C#N)cc1 (stereo unspecified) | -9.134
COc1ccccc1N1CCCC(NC(=O)Nc2cccnc2)C1 (stereo unspecified) | -7.582
Cc1nc(CN2CCCC(CCc3ccc(F)cc3F)C2)c[nH]1 (stereo unspecified) | 10.82
CC(C)(C)NC(=O)[C@@H]1CNC[C@]12Cc1ccccc1C(=O)N2 | 114.2

SMILES | Percent Effect [%]
Cc1cc(NC(=O)N2CCCC(O)C2)nn1-c1ccccc1Cl (stereo unspecified) | -23.68
Cc1nc(CN2CCCN(CC(=O)Nc3cccnc3)CC2)no1 | -4.253
Cc1ccc(CN2CCN(Cc3nccn3C)[C@H]3CS(=O)(=O)C[C@H]32)o1 | 91.25
Cc1ccccc1Oc1ncccc1CNC(=O)Cn1cccnc1=O | -3.943
COc1nc2c(cc1C(=O)N(C)Cc1[nH]nc3c1CCC3)CCC2 | 7.806
c1cnc(N2CCOCC3(CCN(c4cnccn4)CC3)C2)nc1 | -29.45
COCc1cncc2c1CCN(C(=O)c1cccc(C#N)c1)C2.O=C(O)C(F)(F)F | 95.5
CS(=O)(=O)NCC1CCCN(C(=O)COCc2ccccc2)C1 (stereo unspecified) | -4.256
CC(CC(=O)N1CCN(c2cnccn2)CC1)c1ccc(F)cc1 (stereo unspecified) | 3.505
Cc1ccc(N2CCN(C(=O)C(O)c3cccc(Cl)c3)CC2=O)cc1 (stereo unspecified) | -0.06478
CC(C)CS(=O)(=O)N1C[C@H]2C[C@H](C(=O)N3CCN(C)CC3)[C@@H](C1)O2.O=C(O)C(F)(F)F | 100.5
CN(C)CC1CSCCCN1S(=O)(=O)Cc1cccc(F)c1 (stereo unspecified) | 24.8
CC(=O)N1CCCC2(CCN(C(=O)c3nn(C)c4ccccc34)CC2)C1 | -40.55
c1ccc(CN2CCC(NCCSc3cnn[nH]3)CC2)cc1 | -22.28
Cc1cnn(CC2CCCCN2CC(=O)Nc2nncs2)c1 (stereo unspecified) | -7.053
CC(C)n1ccnc1CN1CCOC(CCc2ccccc2)C1 (stereo unspecified) | -13.14
Cc1cccnc1CN1CCN(C(=O)c2cnn(C(C)C)c2)CC1 | 94.71
O=C(O)C(F)(F)F.O=C(O)C(F)(F)F.O=C1COC2(CCN(Cc3cccs3)CC2)CN1c1cccnc1 | 97.28
Cc1n[nH]c(C)c1CCc1nc(C2CC2)n[nH]1 | -13.82
Cc1cnc(C(=O)N2C[C@H]3CC[C@@H]2CN(S(=O)(=O)N(C)C)C3)cn1 | -4.38
Cn1cc2ncn(CCNc3cccnc3)c(=O)c2n1 | -8.591
CNC(=O)CN1CCC2(CCCN(CC3CCOC3)C2)CC1.O=C(O)C(F)(F)F.O=C(O)C(F)(F)F (stereo unspecified) | 105.4

SMILES | Percent Effect [%]
O=C(NCc1nc(C2CCCCC2)no1)C1CC(=O)N(C2CC2)C1 (stereo unspecified) | -21.27
CS(=O)(=O)c1cccc(S(=O)(=O)NCCCN2CCNC(=O)C2)c1 | 4.336
Cc1nc(CSCCC(=O)NCc2ccc(N(C)C)cc2)cs1 | 100.6
Cn1nc(CNc2ncccn2)c2c1CN(c1cnccn1)CC2 | 89.69
Cc1noc([C@@H]2C[C@H]3OCC[C@H]3N(S(C)(=O)=O)C2)n1 | 0.371
Cc1cc(C(=O)NC(C)C(=O)Nc2cc(F)ccc2C)nc(C)n1 (stereo unspecified) | -4.486
Cc1ccc([C@@H]2CN(S(=O)(=O)N3CCC(C)CC3)C[C@H]2N(C)C)cc1 | 5.444
CCCN(CCC)CCNc1c(-c2ccccc2)c(=O)c1=O | 97.32
O=C(NC1CC1)[C@@H]1C[C@@H]2CCN(Cc3ccoc3)C[C@@H]2O1.O=C(O)C(F)(F)F | 102.1
COCCNc1ccccc1CNC(=O)NCc1ccc(C)s1 | -4.597
Cc1nc(C)c(C(=O)N2CCCN(Cc3cnn(C)c3)CC2)s1 | 16.21
CNC(=O)C1(CCCc2ccccn2)CCN1Cc1coc(C)n1 (stereo unspecified) | 87.23
CNC(=O)c1ccc(C2CN(C(=O)c3cncs3)CCO2)nc1 (stereo unspecified) | -5.383
Cc1noc(C(C)C)c1C(=O)NCC1CCCN1Cc1ccccc1 (stereo unspecified) | -8.242
Cc1cc(CN(C)C(=O)NC2CCCN(c3ncccn3)C2)no1 (stereo unspecified) | -2.323
Cc1cc(C(=O)N2CCS(=O)(=O)CC2)c(C)o1 | 128.6
COCCOC1CCN(C(=O)NCc2cc(C)oc2C)CC1 | 6.618
O=C(CCc1ccc(=O)[nH]n1)N1CCCC(COc2ccc(F)cc2)C1 (stereo unspecified) | -3.616
CN(C)CCN1C[C@@H]2CN(C(=O)c3ccsc3)C[C@@H]2C1=O.O=C(O)C(F)(F)F | -6.945
CC(NC(=O)NCc1cccc(N2CCCC2=O)c1)c1ccccc1 (stereo unspecified) | 10.19
COc1cccc(CC(=O)N2CCC(c3ccn4nccc4n3)CC2)c1 | 113.7
CCCS(=O)(=O)N1CCCC(c2cccc(C(=O)O)c2)C1 (stereo unspecified) | 9.239
